From the supplement of paper PMC8285479
Structures can show the parent of a compound that is named as a salt. ± gives the standard deviation of the averaged measurements. The full ranking holds about 1,900 compounds; the median of “normalised cell viability (NPI; 0 = phenylarsine oxide control, 1 = DMSO control)” is about 1, and the lowest 2% start at about 0.039. The sample holds the lowest values, similar compounds and a random draw of the others, so the mix is not that of the screen.

Tested on: NCI-H1944
Assay: normalised cell viability (NPI; 0 = phenylarsine oxide control, 1 = DMSO control) (fraction of DMSO control); NCI-H1944 is a non-small cell lung cancer line; higher = more viable cells (less compound toxicity)
Conditions: 6 days
[1] = glucocorticoid arm: hydrocortisone 2.75 uM co-treatment, compound 1 µM
[2] = glucocorticoid arm: hydrocortisone 2.75 uM co-treatment, compound 5 µM
[3] = glucocorticoid arm: hydrocortisone 2.75 uM pre-treated 2 days and continued, compound 1 µM
[4] = glucocorticoid arm: hydrocortisone 2.75 uM pre-treated 2 days and continued, compound 5 µM
[5] = glucocorticoid arm: vehicle, compound 1 µM
[6] = glucocorticoid arm: vehicle, compound 5 µM
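Also: CTB read-out in 384-well plates, triplicate wells, NPI normalised per plate against 1 µM phenylarsine oxide (0) and 0.1% DMSO (1) controls.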

Compound	normalised cell viability [1]	normalised cell viability [2]	normalised cell viability [3]	normalised cell viability [4]	normalised cell viability [5]	normalised cell viability [6]
NC(CCCP(=O)(O)O)C(=O)O (racemic) [(±)-2-Amino-5-phosphonopentanoic acid]	0.987 ± 0.0072	0.9967 ± 0.0031	0.9907 ± 0.0083	0.993 ± 0.0028	0.98 ± 0.0056	0.9857 ± 0.0098
N[C@@H](CCC(=O)N[C@@H](CSN=O)C(=O)NCC(=O)O)C(=O)O [S-Nitrosoglutathione]	1.003 ± 0.0058	1.02 ± 0.025	1.02	1.04 ± 0.064	0.9933 ± 0.0035	1 ± 0.014
c1ccc2c(c1)CC(N1CCN(c3cccc4c3OCCO4)CC1)C2	0.988 ± 0.019	0.9857 ± 0.0084	0.995 ± 0.015	1.03 ± 0.081	1.003 ± 0.0058	1.02 ± 0.011
Nc1nccc2c1ncn2[C@@H]1O[C@H](CO)[C@@H](O)[C@H]1O [3-deazaadenosine]	0.989 ± 0.0099	0.973 ± 0.025	0.996 ± 0.012	0.981 ± 0.011	0.9687 ± 0.0035	0.968 ± 0.0062
O=C(c1ccc(Nc2nccc(-c3cc4ccccc4s3)n2)cc1)N1CCC(N2CCCC2)CC1 [IKK-16 (IKK Inhibitor VII)]	0.901 ± 0.0072	0.626 ± 0.03	0.913 ± 0.015	0.837 ± 0.021	0.9453 ± 0.0065	0.0503 ± 0.008
CNCC[C@H](Oc1cccc2ccccc12)c1cccs1 [Duloxetine HCl]	0.9993 ± 0.0011	0.9847 ± 0.0032	1.01 ± 0.018	0.98 ± 0.015	0.999 ± 0.0095	0.9923 ± 0.0083
C[n+]1cc2c3c(ccc2c2ccc4cc5c(cc4c21)OCO5)OCO3 [Sanguinarine chloride]	1.04 ± 0.011	-0.0014 ± 0.001	0.903 ± 0.2	-0.00109 ± 0.00052	0.983 ± 0.037	-0.000203 ± 0.00043
Cc1ccccc1CNc1ncnc2c1ncn2[C@@H]1O[C@H](CO)[C@@H](O)[C@H]1O [Metrifudil]	1.01 ± 0.011	1.03 ± 0.017	1.02	1.04 ± 0.071	0.996 ± 0.004	1.001 ± 0.0085
O=C(O)C1CCNCC1 [Isonipecotic acid]	1.003 ± 0.0058	1.02 ± 0.017	1.01 ± 0.018	1.04 ± 0.07	0.9937 ± 0.0015	1.001 ± 0.0078
Cc1ccccc1/C=C/C1=NCCN1 [Metrazoline oxalate]	0.9993 ± 0.0011	1.002 ± 0.0072	1.01	0.987 ± 0.017	0.995 ± 0.007	1.002 ± 0.0076
CN(N=O)C(=O)N[C@@H]1[C@@H](O)[C@H](O)[C@@H](CO)O[C@@H]1O [Streptozocin]	1 ± 0.014	1.03 ± 0.015	1.001 ± 0.0081	1.04 ± 0.01	0.9943 ± 0.0051	1
CC(C)[C@H]1c2ccc(F)cc2CC[C@@]1(CCN(C)CCCc1nc2ccccc2[nH]1)OC(=O)C1CC1	0.9943 ± 0.0051	-0.000718 ± 0.00075	1.013 ± 0.0058	1.08 ± 0.035	0.989 ± 0.0095	-6.33e-05 ± 0.0017
COCC(=O)O[C@]1(CCN(C)CCCc2nc3ccccc3[nH]2)CCc2cc(F)ccc2[C@@H]1C(C)C [Mibefradil dihydrochloride]	0.977 ± 0.011	0.0303 ± 0.012	1 ± 0.015	0.827 ± 0.24	0.9887 ± 0.0031	0.00844 ± 0.014
CCOc1ccc(Cc2cc([C@@H]3O[C@H](CO)[C@@H](O)[C@H](O)[C@H]3O)ccc2Cl)cc1 [Dapagliflozin]	1.01 ± 0.016	1.02 ± 0.026	1.02 ± 0.015	1.04 ± 0.017	1.001 ± 0.0081	1 ± 0.011
CNC(=O)[C@H]1O[C@@H](n2cnc3c(N)ncnc32)[C@H](O)[C@@H]1O [5'-N-Methyl carboxamidoadenosine]	0.982 ± 0.02	0.972 ± 0.015	0.988 ± 0.013	0.961 ± 0.0028	0.9893 ± 0.0078	0.976 ± 0.0053
O=C(O)/C(=C\c1c(C(=O)O)[nH]c2cc(Cl)cc(Cl)c12)c1ccccc1	1.02 ± 0.015	1.06 ± 0.017	1.017 ± 0.0058	1.08 ± 0.081	0.995 ± 0.002	1.013 ± 0.0058
C/C=C1\NC(=O)[C@H]2CSSCC/C=C/[C@H](CC(=O)N[C@H](C(C)C)C(=O)N2)OC(=O)[C@H](C(C)C)NC1=O [Depsipeptide]	6.37e-05 ± 0.001	1.05 ± 0.02	0.00143 ± 0.00036	1.027 ± 0.0058	0.00028 ± 0.00044	1.01
C/C=C1\NC(=O)[C@H]2CSSCC/C=C/[C@H](CC(=O)N[C@H](C(C)C)C(=O)N2)OC(=O)[C@H](C(C)C)NC1=O [Romidepsin]	1.005 ± 0.0092	1.02 ± 0.011	1.007 ± 0.0058	1.02 ± 0.015	0.9903 ± 0.0045	0.979 ± 0.019
C/C=C1\NC(=O)[C@H]2CSSCC/C=C/[C@H](CC(=O)N[C@H](C(C)C)C(=O)N2)OC(=O)[C@H](C(C)C)NC1=O [Romidepsin (FK228, Depsipeptide)]	0.00704 ± 0.0021	0.000455 ± 0.00053	0.00593 ± 0.0021	0.000393 ± 0.00068	0.00559 ± 0.0012	2.1e-05 ± 0.00023
O=C(O)C1CCCNC1 (racemic) [(±)-Nipecotic acid]	0.9947 ± 0.005	1.01 ± 0.014	1.02 ± 0.059	1.02 ± 0.021	1 ± 0.01	1.013 ± 0.0058
CN(C)CCSSCCNC(=O)C1CCN(C(=O)CSc2ccc(Cl)cc2)CC1	1.01 ± 0.01	1.04 ± 0.015	1.027 ± 0.0058	1.05 ± 0.01	0.9967 ± 0.0035	0.9967 ± 0.0042
N[C@@H](Cc1c[nH]cn1)C(=O)O [L-Histidine hydrochloride]	1.017 ± 0.0058	0.996 ± 0.012	1 ± 0.014	1.02 ± 0.01	0.9973 ± 0.0038	0.9973 ± 0.0046
O=C(O)c1ccnc(C(=O)O)c1 [2,4-Pyridinedicarboxylic Acid]	1 ± 0.022	0.999 ± 0.045	0.996 ± 0.021	1.01 ± 0.024	0.996 ± 0.015	0.999 ± 0.015
